# A selection: hits, their analogues and other compounds. The true share with any hit is near 8.1%.
# PINK1 expr mod = A Quantitative High throughput Screen to Identify Chemical Modulators of PINK1 Expression | AID 624263, 2012 | PINK1 immunofluorescence, high-content cytometry, 24 h | Potency, µM (series often up to 76.6 µM), inactives show at the highest dose activation (PINK1 increase), most hits filed as activators | 410,000 tested, 0.2% active; active means well fitted activation curve with a large enough effect; inconclusive means small, poorly fitted or top-dose-only effect; cell line not stated here; further: % of control where 0% means no effect; nearly all actives have a fitted effect of over 65% in size
#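 Fluorescence from anti-PINK1 antibody, together with nuclear and cell stains, was scanned on a laser-scanning cytometer. Before staining, stable-line cells were incubated 24 hours with compounds at 5 concentrations; primary antibody 12 h at 10 degrees C.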
# Epigenetic derep = Quantitative High-Throughput Screen for Regulators of Epigenetic Control; Potency, µM (highest dose often 53.9 µM), for the others: top-dose GFP activation, most hits filed as activators; 280,000 tested, 0.2% active; AID 1865, 2009; murine LDR cells, GFP reporter derepression, 30 h; further: % of control where 0% means no effect; nearly all actives have a fitted effect of over 60% in size
#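 Murine LDR cells carrying a silenced, genomically integrated CMV-driven GFP reporter were exposed to compound for 30 hours at 37 C. After PBS washes, GFP-positive cells (20–120 um objects) were counted by laser-scanning microplate cytometry.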
# Gal4-VP16 FLuc = VP16 counterscreen qHTS for inhibitors of ROR gamma transcriptional activity; AID 2546, 2010; Potency, µM (series often up to 53.6 µM), inactives show top-dose activity, negative = inhibition, most hits filed as inhibitors; Drosophila S2 Gal4-VP16 UAS-luciferase, luminescence, 20 h; 310,000 tested, 3.5% active;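 further: Gal4-VP16 expression switched on by copper sulfate through the metallothionein promoter; on the % scale 0 is the no-effect control and ±100 the full control effect; nearly all actives have a fitted effect of over 50% in size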
# ClpP mod = qHTS Assay for Activators of ClpP; purified B. subtilis ClpP, FRET peptide cleavage, 20 min; ATP-dependent Clp protease proteolytic subunit (Bacillus subtilis (strain 168)), P80244; Potency, µM (doses to about 57.5 µM), for inactives: at the highest dose activity change, negative = active; 340,000 tested, 1.9% active; active means well fitted falling curve with a large enough effect; inconclusive means small, poorly fitted or top-dose-only effect; inactive means no such curve, though single readings can be large or run the other way; further: the source files actives as falling curves though it sought activators and does not explain the sign; nearly all actives have a fitted effect of over 65% in size
#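 ClpP 10 microg/mL final, pH 8 Tris/KCl buffer with BSA, glycerol, Tween-20; compound pinned in; FRET-FV substrate; RT 20 min; Ex320/Em430; ΔFRET vs ADEP 5.8 microM, DMSO, no enzyme.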
# Sfp PPTase inh = qHTS Assay for Inhibitors of Bacillus subtilis Sfp phosphopantetheinyl transferase (PPTase). Potency, µM, inactives show largest response in the series, negative = inhibition, usual class: inhibitors. AID 1490, 2009. Biochemical Sfp PPTase activity, qHTS. 310,000 tested, 3.5% active;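 further: the enzyme is Sfp with the accession as filed and its product quenches rhodamine fluorescence; 0% = enzyme reaction without inhibitor and -100% = no enzyme wells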
#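 With Hepes-Na pH 7.6 buffer containing 10 mM MgCl2, Sfp (15 nM) modified BHQ-2-YbbR (12.5 uM) using rhodamine-CoA (5 uM). Two reads 30 minutes apart at 525/598 nm yielded each well's rate.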
# RORg inh = qHTS for inhibitors of ROR gamma transcriptional activity; Nuclear receptor ROR-gamma (Mus musculus), P51450; Drosophila S2 Gal4-RORgamma UAS-luciferase reporter, 20 h; Potency, µM (series often up to 53.6 µM), for inactives: top-dose activity change, negative = inhibition, actives largely listed as inhibitors; AID 2551, 2010; 310,000 tested, 5.4% active; further: on the % scale 0 is the no-effect control and ±100 the full control effect; nearly all actives have a fitted effect of over 60% in size
#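 ROR gamma transcriptional activity was tracked as Gal4-UAS luciferase output in stably transfected Drosophila Schneider cells, with compound added 1 hr before 700 uM copper sulfate induction and a 20 hr ambient-temperature incubation.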
# * hit, by the source's call; ? = inconclusive; / = no result shown; ! = repeats disagree; [ ] = another dose, or the depositor's remark. Unless noted, the call rests on the fitted dose curve; in most records, active means well fitted curve in the direction sought with a large enough effect; inconclusive means small, poorly fitted or top-dose-only effect, or another doubt; inactive means no such curve, though single readings can be large; an effect the other way counts as inactive or inconclusive. Potency means the concentration at half of the fitted maximal effect.
SMILES,PINK1 expr mod,Epigenetic derep,Gal4-VP16 FLuc,ClpP mod,Sfp PPTase inh,RORg inh
COc1ccc(C2=C(C)C(=O)N(Cc3ccc(C(=O)Nc4cc(C)ccc4C)cc3)S2(=O)=O)cc1,4%,0%,/,4%,/,/
CCN(CC)CCCNc1oc(/C=C/c2ccc(OC)c(OC)c2)nc1C#N,-1%,2%,/,4%,/,/
COc1cccc2c1cc1c(=O)n(CC(=O)O)nc(C)n12,3%,0%,/,27%,/,/
Cc1oc2c(c1C(=O)c1ccccc1)C(=O)C(=O)c1ccccc1-2,-4%,0%,3.2µM*,2%,50µM*,2.8µM*
COC(=O)c1ccc2nc(NC(=O)C3CC3)sc2c1,0%,/,?,/,-12%,8.9µM*
CCC(=O)NC(c1ccc(C)cc1)c1ccc2cccnc2c1O (stereo not drawn),2%,/,2.8µM*,/,18%,2.2µM*
C(=C\c1ccc2ccccc2n1)/c1cccnc1,1%,/,/,?,/,/
COc1ccc(OCC(=O)Nc2ccc(-c3nc4cc(Cl)ccc4o3)cc2)cc1,-1%,-1%,/,-12%,/,/
COc1cccc(-c2ccc(O)c(CNCc3cccc(OC)c3OC)c2)n1,1%,/,/,/,/,/
COC(=O)C/C=C/C(C)C(OCc1cccc(Br)c1)C(C)C(OC)C1CCCCC1 (stereo not drawn),/,1%[10.1 µM],-1%[10 µM],/,16%,1%[10 µM]
Cc1ccc(-c2csc3nc(CN(C)Cc4ccccc4)[nH]c(=O)c23)cc1,3%,0%,6.3µM*,/,-21%,1.3µM*
Cc1ccc(NC(=O)CSc2nnc(-c3ccccc3)n2C)cc1,0%,/,/,3%,/,/
COc1ccc2ccccc2c1/C=N/NC(=S)Nc1cc(S(=O)(=O)N2CCOCC2)ccc1N1CCOCC1,-3%,1%,10µM*,?,21%,2.8µM*
COc1ccccc1NC(=S)NCCSc1ccc(Cl)cc1,1%,0%,?,2%,5%,18µM*
O=[N+]([O-])c1cc(C(F)(F)F)ccc1NCCNC(=S)Nc1ccc(Cl)cc1,13µM*,-2%,?,0%,13%,?
COc1ccccc1-c1ccc(C(=O)N(C)CC2COCCO2)c(N2CCN(c3ccccc3F)CC2)n1 (stereo not drawn),0%,/,/,/,/,/
O=C(NC(=S)Nc1cccc([N+](=O)[O-])c1)C1CCCC1,2%,/,?,0%,-5%,13µM*
O=C(c1ccc(Br)cc1)N(Cc1nc2ccccc2c(=O)[nH]1)C1CCCC1,2%,1%,?,/,-3%,16µM*
COc1ccc2nc(NNC(=O)COc3ccccc3)sc2c1,2%,-9%,-7%,/,-14%,7.1µM*
CC(=O)CSc1ccc(-c2nc3ccccc3[nH]2)cn1,1%,/,11µM*,1%,-5%,10µM*
Cc1cc(-c2nc3ncccc3o2)ccc1NC(=O)c1ccc(Cl)cc1,0%,14%,/,-6%,/,/
CC(C)(C)c1ccc2c(c1)OC(C(=O)N/N=C\c1ccccn1)CO2 (stereo not drawn),1%,-2%,18µM*,-2%,10%,?
CC(=O)NC1CC(=O)N(c2ccc3c(c2)OCCO3)C1 (stereo not drawn),0%,0%,/,1%,/,/
Cc1ccc(C(C2=C(O)CC(C)(C)CC2=O)C2C(=O)CC(C)(C)CC2=O)o1 (stereo not drawn),0%,-1%,-5%,1%,-18%,-1%
Oc1ccccc1C=NNc1nc2ccccc2s1,6%,/,/,/,/,/
SMILES,PINK1 expr mod,Epigenetic derep,Gal4-VP16 FLuc,ClpP mod,Sfp PPTase inh,RORg inh
CC(/C=N/n1c(-c2cc(C)[nH]n2)n[nH]c1=S)=C\c1ccccc1,3%,-2%,?,2%,?,8.9µM*
CC1CC(C)(C)NC(=S)S1 (stereo not drawn),-1%,1%,-18%,-1%,50µM*,?
Cc1ccccc1OCCn1c(=N)n(C(C)C)c2ccccc21,1%,0%,/,-2%,/,/
O=C(CCN1CCCCC1)c1ccc2c(c1)OCO2,0%,-3%,13µM*,-8%,?,3.2µM*
COc1cccc2cc(-c3nc4ccc(C)cc4[nH]3)c(=O)oc12,4%,1%,/,-3%,/,/
CCCN(c1ccccc1CC)S(=O)(=O)c1ccc2c(c1)CC(C)N2C(=O)C1CC1 (stereo not drawn),8%,-2%,/,-1%,/,/
CC1CCCCN1C(=S)NC(=O)c1ccco1 (stereo not drawn),2%,/,/,2%,/,/
CC(C)NC[C@H](O)c1ccc(O)c(O)c1,-1%,0%,-14%,0%,4µM*!,?
Cc1cccc(NC(=O)/C=C/c2ccc([N+](=O)[O-])s2)c1,-1%,7.1µM*,3.2µM*,2%,7%,6.3µM*
COc1ccccc1N1CCN(CCn2c(=O)[nH]c3c([nH]c4ccccc43)c2=O)CC1,/,1%,-17%,/,12%,18%
S=C(NCc1ccc(Cl)cc1)Nc1ccncc1,5%,/,7.1µM*,0%,3%,?
COc1ccc(OC)c(NC(=O)C2CCCN(S(=O)(=O)c3ccc4[nH]c(=O)ccc4c3)C2)c1 (stereo not drawn),1%,5%,/,-4%,/,/
COc1ccc(C(=S)N2CCCCC2)cc1Br,1%,0%,-5%,/,20%,-9%
CC(=O)c1ccc(-n2c(SCC(=O)c3c[nH]c4ccccc34)nc3ccccc3c2=O)cc1,2%,-1%,-18%,1%,8%,1.4µM*
CCCC(=O)N1CCN(c2ccc(NC(=O)c3cccs3)cc2)CC1,4%,0%,0%[10 µM],16µM*,-9%,17%
COc1ccc(NC(=O)COc2ccc(S(=O)(=O)NC3CCCCC3)cc2)cc1OC,0%,0%,/,0%,/,/
CN(C)S(=O)(=O)c1cccc(C(=O)C2=C3SC=C(c4ccccc4)N3CC2)c1,2%,0%,2%,-2%,56µM*,2%
CCOC(=O)c1ccc(NC(=O)c2nc[nH]c2C(=O)N2CCc3ccccc3C2)cc1,9%,-2%,?,5%,22%,3.5µM*
